FBW7 activator – activators of human E3 ligase FBW7. Q969H0. AlphaScreen FBW7–phospho-cyclin E peptide binding, activator screen. normalized activity (activation), % at 26.1 µM. actives 0.13% (n = 650,000). AID 1259310; in the data active means normalized activity above about 1.9%;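 further: purified mutant Fbw7 with reduced substrate affinity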
MITF inh – inhibitors of human MITF | actives 0.91% (n = 650,000) | AlphaScreen MITF homodimerization, bead proximity signal | inhibition, % at 2.6 µM; in the data active means inhibition above about 50%
Target sequence (O75030 whole entry, looked up): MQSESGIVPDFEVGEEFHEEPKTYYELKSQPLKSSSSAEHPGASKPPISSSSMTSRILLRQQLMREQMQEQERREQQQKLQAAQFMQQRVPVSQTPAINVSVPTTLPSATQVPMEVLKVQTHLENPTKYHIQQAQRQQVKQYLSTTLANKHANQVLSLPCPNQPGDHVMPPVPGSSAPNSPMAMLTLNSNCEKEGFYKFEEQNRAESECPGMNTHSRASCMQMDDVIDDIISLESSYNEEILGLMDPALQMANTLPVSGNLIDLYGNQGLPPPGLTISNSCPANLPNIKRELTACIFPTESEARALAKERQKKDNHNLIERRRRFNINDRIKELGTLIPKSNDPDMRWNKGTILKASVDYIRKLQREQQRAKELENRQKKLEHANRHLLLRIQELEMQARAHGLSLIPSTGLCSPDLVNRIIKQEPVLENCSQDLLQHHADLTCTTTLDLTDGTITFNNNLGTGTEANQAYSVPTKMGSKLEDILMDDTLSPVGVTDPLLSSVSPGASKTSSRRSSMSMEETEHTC
GPR151 ag – activates the human receptor GPR151; PathHunter beta-arrestin GPR151 cells, luminescence; AID 1508602; Q8TDV0; actives 1% (n = 650,000); activation, % at 11.2 µM; in the data active means activation above about 4.9%
TEAD-YAP block – TEAD-YAP interaction inhibition; HEK-TIYL cells, TEAD-Gal4/YAP UAS-luciferase luminescence; inhibition, % at 9.12 µM; actives 1.4% (n = 640,000); in the data active means inhibition above about 32%
GPR151 conf act – human GPR151 activation, confirmation screen; activation, % at 11.2 µM; GPR151 PathHunter beta-arrestin cells, luminescence, 90 min; % of EA-reagent control over plate median; 6,700 tested, under 10 active; shares compounds with GPR151 ag;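 active means mean percent activation across replicates above the confirmation screen cutoff of 4.91%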
GPR119 counter – GPR119 activation, counter-screen for GPR151 activators | shares compounds with GPR151 ag | GPR119 PathHunter beta-arrestin cells, luminescence, 90 min; 0 = compound-well median, 100 = enzyme-acceptor control | activation, % at 11.2 µM | actives 0.3% (n = 6,700) | AID 1508611;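 active means mean percent activation in the counterscreen above 29.09%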;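 further: counterscreen on off-target GPR119 to flag nonselective hits from the GPR151 activator screen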
Each line names hits and unclear results; the compound was inactive in the other large screens (follow-up assays come after a bar, where shown). In the library only some 3.4% were active in any assay of this set; here they are far more common.

CCNC(=O)C(Cc1ccc([N+](=O)[O-])cc1)NC(=O)OCc1ccccc1 (stereo not drawn)	GPR151 ag 5.6 | GPR151 conf act inactive | GPR119 counter inactive
C=CCn1c(=O)c2c(C)c(C)sc2n2c(Nc3ccccc3)nnc12	GPR151 ag 5.9 | GPR151 conf act inactive | GPR119 counter inactive
Cc1ccc(OCC(=O)Nc2ccc3oc(=O)ccc3c2)c(C)c1	GPR151 ag 5.5 | GPR151 conf act inactive | GPR119 counter inactive
CC(=NC1CC(C)(C)NC(C)(C)C1)c1c(C)[nH]n(-c2ccc([N+](=O)[O-])cc2)c1=O	GPR151 ag 6.3 | GPR151 conf act inactive | GPR119 counter inactive
COc1cccc(C2Oc3nc(SC)nnc3-c3ccccc3N2C(C)=O)c1OC (stereo not drawn)	none
O=C(CCC(=O)Nc1ccc(Br)cc1)N/N=C/c1cccs1	GPR151 ag 6.0 | GPR151 conf act inactive | GPR119 counter inactive
CCCC(=O)OCC(=O)c1ccc(Br)cc1	none
O=C(Nc1ccc(F)c([N+](=O)[O-])c1)c1ccc(-c2cccc(Cl)c2)o1	none
CCOC(=O)COc1ccc(/C=C2\C=C(c3ccc(Br)cc3)OC2=O)cc1OC	GPR151 ag 13 | GPR151 conf act inactive | GPR119 counter inactive
O=[N+]([O-])c1ccc(OCCCCn2cncn2)cc1	none
CCCc1cc(C(N)=O)c(NC(=O)C2CCCO2)s1 (stereo not drawn)	GPR151 ag 10 | GPR151 conf act inactive | GPR119 counter inactive
Cc1cccc(N(CC(=O)N2CCN(c3ccccc3)CC2)S(=O)(=O)c2ccccc2)c1	GPR151 ag 5.8 | GPR151 conf act inactive | GPR119 counter inactive
Nc1nc(SCC(=O)N2CCC(Cc3ccccc3)CC2)n[nH]1	none
COc1cc(Nc2nc(SCc3ccc(F)cc3)nc3ccccc23)cc(OC)c1	GPR151 ag 5.0 | GPR151 conf act inactive | GPR119 counter inactive
Cc1nnc(SCC(=O)N2CCN(c3ccccc3)CC2)s1	GPR151 ag 6.4 | GPR151 conf act inactive | GPR119 counter inactive
CCOC(=O)C1=C(c2ccccc2)N=c2s/c(=C\c3ccc(OCc4ccccc4C#N)cc3)c(=O)n2C1c1cccs1 (stereo not drawn)	none
Cc1ccsc1CCNc1c(-c2ccccc2)c(=O)c1=O	GPR151 ag 5.2 | GPR151 conf act inactive | GPR119 counter inactive
COCCCN(C(=S)Nc1cccc(Cl)c1)C(C)c1ccncc1 (stereo not drawn)	GPR151 ag 5.9 | GPR151 conf act inactive | GPR119 counter inactive
Clc1ccc(CSc2ncnc3nc[nH]c23)cc1	GPR151 ag 6.6 | GPR151 conf act inactive | GPR119 counter inactive
O=C(CN1C(=O)C(c2ccc(F)cc2)=NC12CCCC2)Nc1ccccc1Cl	none
O=C(Nc1cccc2ccc(-n3cccc3)nc12)c1ccco1	none
CCOc1ccc(CN2CCN(Cc3ccn[nH]3)CC2CCO)cc1 (stereo not drawn)	none
CC(C)C(=O)OCCN1C(=O)c2cccc3c(N4CCCCC4)ccc(c23)C1=O	none
Cc1sc2nc(C(C)C)n3c(=O)n(Cc4ccccn4)nc3c2c1C	GPR151 ag 13 | GPR151 conf act inactive | GPR119 counter inactive
O=C(Nc1ccc(Cl)c(-c2nc3cc(Cl)ccc3o2)c1)c1ccc([N+](=O)[O-])o1	GPR151 ag 7.0 | GPR151 conf act inactive | GPR119 counter inactive
Cc1ccc(C)c(-n2nnnc2SC2CCOC2=O)c1 (stereo not drawn)	none
COc1ccc(/C=C2\N=C(c3ccc(C)cc3)NC2=O)cc1	none
CN1C(=O)C2(/C(=C(\O)c3ccccc3)C(=O)C(=O)N2CC2CCCO2)c2ccccc21 (stereo not drawn)	none
Cn1ccc2cc(-c3cc(C(=O)NC4CC4)ccn3)ccc21	GPR151 ag 22 | GPR151 conf act inactive | GPR119 counter inactive
C(=N\Nc1nn[nH]n1)/c1ccc2c(c1)OCO2	none
COc1cccc(CN2CCN(C(=O)CCC3(C)CCC(=O)N3)CC2=O)c1 (stereo not drawn)	GPR151 ag 7.8 | GPR151 conf act inactive | GPR119 counter inactive
Cc1ccc2nc(N3CCC(NCC(C)C)CC3)nc(C)c2c1	GPR151 ag 7.9 | GPR151 conf act inactive | GPR119 counter inactive
CC(=O)Nc1ccc(Nc2nc(Nc3nccc4ccccc34)ncc2C)cc1	none
Cc1nc2sccn2c1C(=O)Nc1cccc(Oc2ccccc2)c1	none
CCN1C(=O)/C(=C/c2ccc(OCc3ccc(C(=O)O)cc3)cc2)NC1=S	GPR151 ag 7.8 | GPR151 conf act inactive | GPR119 counter inactive
O=S(=O)(Cc1ccccc1)N1CCN(CC2CC3C=CC2C3)CC1 (stereo not drawn)	none
CN1C(=O)C(O)(CC(=O)c2cccnc2)c2ccccc21 (stereo not drawn)	GPR151 ag 14 | GPR151 conf act inactive | GPR119 counter inactive
NC(=O)C1CCCc2c1[nH]c1c(C(=O)O)cccc21 (stereo not drawn)	GPR151 ag 6.1 | GPR151 conf act inactive | GPR119 counter inactive
Cc1ccc(C(=O)Nc2ccc(Cl)cn2)cc1C	none
COc1ccc(C2=N/C(=C\c3ccc([N+](=O)[O-])cc3)C(=O)O2)cc1[N+](=O)[O-]	none
Cc1ccccc1C(=O)N/N=C/c1ccc(O)c(O)c1	none
CCN(CC)C(=O)NCc1noc2ccccc12	GPR151 ag 5.3 | GPR151 conf act inactive | GPR119 counter inactive
CC(=O)c1nn(-c2ccc([N+](=O)[O-])cc2)cc1C(=O)c1cccs1	none
COc1ccc(/C=C(/NC(=O)c2ccccc2)C(=O)N/N=C/c2cccc(O)c2)cc1OC	none
CCOC(=O)C(C)Oc1ccc2c(=O)c(Oc3cccc(OC)c3)coc2c1 (stereo not drawn)	GPR151 ag 11 | GPR151 conf act inactive | GPR119 counter inactive
O=C(NC1CCCCC1)NC1CCN(Cc2nnnn2Cc2ccco2)CC1	none
Cc1c(Cl)cccc1NC(=O)CN1C(=O)C2C3C=CC(C3)C2C1=O (stereo not drawn)	none
O=c1/c(=C\c2ccccc2)sc2nc3ccccc3n12	none
Nc1nnnn1/N=C\C=C\c1ccccc1	GPR151 ag 9.2 | GPR151 conf act inactive | GPR119 counter inactive
CCOC(=O)C1=C(C)N=c2s/c(=C\c3ccc(-c4cc(C(=O)O)ccc4Cl)o3)c(=O)n2C1c1ccc2c(c1)OCO2 (stereo not drawn)	none
Cc1ccc(CNC(=O)c2nnc(Cc3cccc(Cl)c3)o2)cc1	GPR151 ag 7.4 | GPR151 conf act inactive | GPR119 counter inactive
O=C(O)Cn1cc(/C=N\Nc2ccc([N+](=O)[O-])cn2)c2ccccc21	none
CC(=O)Nc1cc(C(=O)c2ccccc2)ccc1N1CCOCC1	GPR151 ag 6.1 | GPR151 conf act inactive | GPR119 counter inactive
N#Cc1c(NC(=O)c2nn3c(C(F)(F)F)cc(-c4cccs4)nc3c2Cl)sc2c1CCCCC2	none
CNC(=O)c1ccccc1Nc1cc(Nc2ccc(N3CCOCC3)cc2OC)ncc1Br	none

Screening data: PubChem BioAssay, The Scripps Research Institute Molecular Screening Center
